Assay results reported in PubChem BioAssay.
Active and inactive are the calls of the source.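 Rule for the calls, unless noted: active = viability at or under a set limit in both replicates, limit being median viability minus 3 SD (cut at about 48% in these data, passing the limit was not always enough); inconclusive = at or under the limit in just one replicate; inactive = at or above the limit in both replicates.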

Key:
[1] = Her2 expression decrease, cell viability multiplex – SKBR3 breast tumor cells, AlphaScreen, ATP viability, primary screen (AID 461;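 active = Her2 level under about 52% in both replicate screens, with viability over 70% of control, limit read from the data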;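 for Her2 level: lower value means less Her2 protein in the cells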;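 for viability: percent of carrier control wells set as 100% viability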); conditions: SKBR3 Her2 protein level, 18-24 h, measured here: SKBR3 viability, ATP luminescence, at 10 µM
[2] = target: Receptor tyrosine-protein kinase erbB-2 (Homo sapiens) (UniProt P04626); experiment: as above; conditions: 18-24 h, at 10 µM, stronger effect = lower value
[3] = reduced viability of SK-BR-3 breast cancer cells – cell-based, 24 h, human, pilot screen (AID 572;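 active = viability at or below 10% of carrier control in both of two separate runs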;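 note: compound exposure lasted between 18 and 24 h rather than exactly 24 h; 100% = carrier-treated control wells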); conditions: SK-BR-3 viability, CellTiter-Glo luminescence, at 10 µM, stronger effect = lower value
[4] = HUVEC growth inhibition – cell-based, human, primary screen (AID 575;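 active = viability at or below 30% in both replicate assays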;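 note: 100% = median of untreated cell wells with 0.1% DMSO on each plate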); conditions: HUVEC proliferation, CellTiter-Glo luminescence, 72 h; at 10 µM; stronger effect = lower value
[5] = H69AR cell proliferation blockers – human, duplicate replicates, primary screen (AID 580); conditions: H69AR lung tumor cells viability, ATP luminescence, 72 h; at 10 µM; stronger effect = lower value;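 note: 100% = mean luminescence of untreated wells and 0% = no signal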
[6] = MRP1 drug-resistance reversers in H69AR cells – cell-based, doxorubicin co-treatment, pilot screen (AID 601;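 active = viability loss from added drug above about 55%, and viability with drug at most 40%, in both replicates, limit read from the data, passing the limit was not always enough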); conditions: CellTiter-Glo, 72 h, at 10 µM; for differential viability (reversal): stronger effect = higher value
[7] = yeast transport mutant growth inhibition pilot in 384-well plates, post-Golgi transport modulator project (AID 636; in the data active = inhibition above about 31%); conditions: absorbance 615 nm, about 18 h, stronger effect = higher value
[8] = growth suppression of yeast trafficking mutant, preliminary HTS, modulators of trafficking downstream of Golgi apparatus project, 1536-format plate, OD 615 nm (AID 637; in the data active = inhibition above about 30%); conditions: yeast transport mutant growth, absorbance 615 nm, 18 h; stronger effect = higher value
[9] = H69AR cells + 2 uM doxorubicin, measured here: viability with 2 uM doxorubicin, stronger effect = lower value
[10] = H69AR cells, compound alone cytotoxicity

Chain of Receptor tyrosine-protein kinase erbB-2 (Homo sapiens) (P04626 whole entry, looked up): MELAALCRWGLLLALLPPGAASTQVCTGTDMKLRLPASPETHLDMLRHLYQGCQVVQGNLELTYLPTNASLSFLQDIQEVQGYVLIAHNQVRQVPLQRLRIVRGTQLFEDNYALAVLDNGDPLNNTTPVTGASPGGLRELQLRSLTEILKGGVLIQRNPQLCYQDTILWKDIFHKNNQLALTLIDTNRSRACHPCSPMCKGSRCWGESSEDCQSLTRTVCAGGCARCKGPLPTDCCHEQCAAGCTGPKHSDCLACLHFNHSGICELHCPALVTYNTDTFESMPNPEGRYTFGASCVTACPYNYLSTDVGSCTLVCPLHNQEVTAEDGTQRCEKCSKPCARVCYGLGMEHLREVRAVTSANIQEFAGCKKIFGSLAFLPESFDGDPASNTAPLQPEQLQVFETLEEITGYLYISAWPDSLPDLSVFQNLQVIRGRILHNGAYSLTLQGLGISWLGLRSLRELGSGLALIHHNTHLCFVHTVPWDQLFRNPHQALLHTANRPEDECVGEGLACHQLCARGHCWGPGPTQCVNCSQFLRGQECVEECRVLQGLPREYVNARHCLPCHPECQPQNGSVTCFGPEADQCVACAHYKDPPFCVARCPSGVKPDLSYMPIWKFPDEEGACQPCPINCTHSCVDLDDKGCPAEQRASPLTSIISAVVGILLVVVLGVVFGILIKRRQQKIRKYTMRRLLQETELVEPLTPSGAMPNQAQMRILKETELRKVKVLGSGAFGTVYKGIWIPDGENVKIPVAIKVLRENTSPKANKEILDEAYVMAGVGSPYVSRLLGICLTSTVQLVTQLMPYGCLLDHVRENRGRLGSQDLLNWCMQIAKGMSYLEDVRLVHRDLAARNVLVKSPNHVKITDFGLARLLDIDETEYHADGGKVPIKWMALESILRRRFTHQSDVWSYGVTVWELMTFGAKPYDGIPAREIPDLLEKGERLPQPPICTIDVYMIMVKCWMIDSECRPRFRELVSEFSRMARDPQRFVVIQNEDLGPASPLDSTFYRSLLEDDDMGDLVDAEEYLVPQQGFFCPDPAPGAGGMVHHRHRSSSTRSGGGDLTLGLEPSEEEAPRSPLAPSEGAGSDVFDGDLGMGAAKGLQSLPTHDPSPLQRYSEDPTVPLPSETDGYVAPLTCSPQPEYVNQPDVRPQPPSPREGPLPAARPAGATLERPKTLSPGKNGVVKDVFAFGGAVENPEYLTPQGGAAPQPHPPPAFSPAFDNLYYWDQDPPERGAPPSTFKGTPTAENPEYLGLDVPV

Row | Compound | viability [1] | Her2 level [2] | viability [3] | viability [4] | viability [5] | differential viability (reversal) ([6]; H69AR cells + 2 uM doxorubicin) | viability [6, 9] | viability [6, 10] | inhibition [7] | inhibition [8]
1 | Cc1cc(-c2ccccc2)nc2cc(C(N)=O)nn12 | 102% | 94% (inactive) | 102% (inactive) | 101% (inactive) | 96% (inactive) | 8.83% (inactive) | 87.1% | 96% | -2.63% (inactive) | 1.61% (inactive)
2 | CC(C)CCNC(=O)NC(=O)CSc1nnc(-c2ccccc2Br)o1 | 95% | 95.5% (inactive) | 95% (inactive) | 85.8% (inactive) | 104% (inactive) | 2.91% (inactive) | 101% | 104% | -4.74% (inactive) | 0% (inactive)
3 | COc1ccccc1NC(=O)CSc1nnc(-c2ccncc2)o1 | 108% | 96% (inactive) | 108% (inactive) | 111% (inactive) | 93.8% (inactive) | 2.67% (inactive) | 91.2% | 93.8% | 0.91% (inactive) | -4.33% (inactive)
4 | CCn1cc(C(=O)NCCN(C)CCc2ccccc2)c(=O)c2cc(S(=O)(=O)N(C)C)ccc21 | 90% | 106% (inactive) | 90% (inactive) | 75.9% (inactive) | 81.2% (inactive) | 1.48% (inactive) | 79.8% | 81.2% | -1.73% (inactive) | 12.6% (inactive)
5 | Cc1cc(NC(=O)C23CCC(C)(C(=O)O2)C3(C)C)no1 (stereo not given) | 108% | 93% (inactive) | 108% (inactive) | 96.7% (inactive) | 97.5% (inactive) | 8.27% (inactive) | 89.2% | 97.5% | -0.78% (inactive) | 0.63% (inactive)
6 | COc1ccccc1C(O)P(=O)(OC(C)C)c1ccc(N(C)C)cc1 (stereo not given) | 101% | 120% (inactive) | 101% (inactive) | 104% (inactive) | 98.1% (inactive) | 11.6% (inactive) | 86.5% | 98.1% | -6.53% (inactive) | -5% (inactive)
7 | CC(C)c1nc(N2CCN(C(=O)c3ccco3)CC2)c2c3c(sc2n1)CCCC3 | 76.5% | 94% (inactive) | 76.5% (inactive) | 66.4% (inactive) | 79.5% (inactive) | 1.06% (inactive) | 78.5% | 79.5% | -0.53% (inactive) | 20.9% (inactive)
8 | C/C(=C\C(=O)O)CC(=O)O | 100% | 119% (inactive) | 100% (inactive) | 98% (inactive) | 84.5% (inactive) | -15.7% (inactive) | 100% | 84.5% | -7.5% (inactive) | 5.25% (inactive)
9 | COCCNC(=O)CCCCCN1C(=O)CCC1=O | 108% | 79.5% (inactive) | 108% (inactive) | 105% (inactive) | 94.8% (inactive) | 10.4% (inactive) | 84.4% | 94.8% | -8.65% (inactive) | 4.76% (inactive)
10 | CC(C)(C)c1ccc2c(c1)OCC(C(=O)O)O2 (stereo not given) | 99.5% | 106% (inactive) | 99.5% (inactive) | 99.3% (inactive) | 106% (inactive) | 9.5% (inactive) | 96.3% | 106% | 0.55% (inactive) | -3.65% (inactive)
11 | COc1ccc(CC(=O)OCn2nnc3ccccc3c2=O)cc1 | 101% | 86% (inactive) | 101% (inactive) | 90.5% (inactive) | 98% (inactive) | -3.25% (inactive) | 101% | 98% | -5.6% (inactive) | -5.56% (inactive)
12 | CC(CN1CCCCC1)OC(=O)c1ccc2c(c1)OCO2 (stereo not given) | 104% | 96% (inactive) | 104% (inactive) | 99.1% (inactive) | 94.1% (inactive) | 7.31% (inactive) | 86.8% | 94.1% | -4.4% (inactive) | 6.72% (inactive)
13 | CCCNC(=O)C1=C(C)C(=O)OC12CCC(C)CC2 (stereo not given) | 94.5% | 102% (inactive) | 94.5% (inactive) | 87.2% (inactive) | 95.3% (inactive) | 5.14% (inactive) | 90.2% | 95.3% | 2.27% (inactive) | 3.61% (inactive)
14 | CCOC(=O)C1CCN(c2nc3ccccc3nc2C(C#N)C(=O)OC(C)C)CC1 (stereo not given) | 95% | 124% (inactive) | 95% (inactive) | 83.9% (inactive) | 84.2% (inactive) | -3.45% (inactive) | 87.6% | 84.2% | 1.37% (inactive) | 4.6% (inactive)
15 | CC(C)CCNC(=O)NC(=O)CSc1nnc(-c2ccccc2F)n1N | 94% | 108% (inactive) | 94% (inactive) | 99.9% (inactive) | 98.1% (inactive) | 6.23% (inactive) | 91.9% | 98.1% | 8.03% (inactive) | 14.8% (inactive)
